In PubChem BioAssay:
The source made the active and inactive calls.

Tests used:
[1] = E. coli DRC41 culture turbidity changes, primary screen, E. coli filamentation inducer project, strain DRC41, OD650, 48 h (AID 1152);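 note: E. coli MC1000 strain DRC41 lacking acrAB efflux pump and sulA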; details: E. coli DRC41 (acrAB sulA), higher = more signal, called active from +8 up or from −8 down
[2] = small-molecule binders of probe aLefty1, primary screen, biochemical, small-molecule microarray, 635/667 nm fluorescence (AID 1153); details: higher = more signal;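 note: score merges spot fluorescence with signal-to-noise ratio from the scanned slide images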
[3] = PSAC antagonists in infected red cells, primary screen, cell-based, P. falciparum Indochina, OD700, 1 h (AID 1154); details: P. falciparum Indochina infected RBC osmotic lysis, higher = more signal, called active from +8 up or from −8 down
[4] = PSAC antagonists in infected red cells, primary screen, cell-based, P. falciparum Indochina, OD700, 2 h (AID 1155);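 note: lysis reports solute entry through the parasite surface anion channel PSAC; channel blockers reduce lysis of infected cells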; details: P. falciparum Indochina infected erythrocytes, osmotic lysis OD700; higher = more signal, called active from +8 up or from −8 down
[5] = osmotic lysis modulators in infected erythrocytes, primary screen, PSAC antagonist project, cell-based, P. falciparum Indochina, OD700, 3 h (AID 1156); details: higher = more signal, called active from +8 up or from −8 down
[6] = PSAC antagonists in infected red cells, primary screen, cell-based, P. falciparum Indochina, OD700, 18 h (AID 1157); details: P. falciparum Indochina infected erythrocytes, osmotic lysis OD700, 18 h; higher = more signal, called active from +8 up or from −8 down
[7] = modulators of S6 phosphorylation in cells, primary screen, cell-based, A549, cytoblot, luminescence, serum-stimulated (AID 1158); details: A549 phospho-S6 cytoblot, 5 h, higher = more signal;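 note: serum-stimulated A549 lung adenocarcinoma cells; signal is phosphorylated S6 detected by cytoblot immunostaining with HRP secondary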
[8] = molecular target: NADPH oxidase 2 (Homo sapiens) (UniProt P04839); test: NOX2-dependent H2O2 signal modulators, primary screen, NOX inhibitor project, cell-based, HEK293-NOX2, PMA-stimulated, Amplex Red fluorescence (AID 1159); details: 45 min, higher = more signal, called active from +8 up or from −8 down; note: test concentration not given here
[9] = molecular target: NADPH oxidase 4 (Homo sapiens) (UniProt Q9NPH5); test: NOX4-dependent H2O2 signal modulators, primary screen, NOX inhibitor project, cell-based, HEK293-NOX4, tetracycline-induced, Amplex Red fluorescence (AID 1160); details: 45 min, higher = more signal, called active from +8 up or from −8 down
[10] = molecular target: NADPH oxidase 5 (Homo sapiens) (UniProt Q96PH1); test: NOX5-dependent H2O2 signal modulators, primary screen, NOX inhibitor project, cell-based, HEK293-NOX5, Amplex Red fluorescence (AID 1161); details: HEK293-NOX5, ionomycin, 45 min, higher = more signal
[11] = A549 cell viability effects, profiling panel, calcein-AM fluorescence, 48 h, basal (AID 1162); details: higher = more signal; note: test concentration not given here
[12] = adipocyte viability effects, profiling panel, cell-based, 3T3-L1 adipocytes, calcein-AM fluorescence, 48 h, basal (AID 1163); details: 3T3-L1 adipocytes viability, higher = more signal; note: test concentration not given here
[13] = HepG2 cell viability effects, profiling panel, calcein-AM fluorescence, 48 h, basal (AID 1164); details: higher = more signal; note: test concentration not given here
[14] = MM1S cell viability effects, profiling panel, calcein-AM fluorescence, 48 h, basal (AID 1165); details: higher = more signal;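 note: viability of MM1S multiple myeloma cells under basal unstimulated conditions; test concentration not given here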
[15] = basal RPMI8226 viability, no added stimulus, profiling panel, cell-based, calcein-AM fluorescence, 48 h, PK04 Diversity Set (AID 1166); details: RPMI8226 myeloma viability, higher = more signal;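 note: cells grown under basal conditions without added stimulus; test concentration not given here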
[16] = basal HepG2 mitochondrial membrane potential changes, profiling panel, cell-based, JC-1 fluorescence, 24 h, 100 nL compound (AID 1167); details: higher = more signal; note: test concentration not given here
[17] = basal 3T3-L1 adipocyte mitochondrial potential changes, profiling panel, cell-based, JC-1 fluorescence, 3T3-L1 adipocytes, 24 h, 100 nL compound (AID 1168); details: JC-1 mitochondrial fluorescence, higher = more signal, called active from +8 up or from −8 down; note: test concentration not given here
[18] = basal RPMI8226 mitochondrial membrane potential changes, profiling panel, cell-based, JC-1 fluorescence, 24 h, 100 nL compound (AID 1169); details: RPMI8226 myeloma, JC-1 mitochondrial potential fluorescence, higher = more signal; note: test concentration not given here
[19] = basal MM1S mitochondrial membrane potential changes, profiling panel, cell-based, JC-1 fluorescence, 24 h, 100 nL compound (AID 1170); details: higher = more signal; note: test concentration not given here
[20] = A549 lung cancer cell viability effects, profiling panel, resazurin fluorescence, 24 h, PK04 Diversity Set (AID 1171); details: higher = more signal, called active from +8 up or from −8 down; note: test concentration not given here

NADPH oxidase 5 (Homo sapiens), sequence (Q96PH1 whole entry, looked up): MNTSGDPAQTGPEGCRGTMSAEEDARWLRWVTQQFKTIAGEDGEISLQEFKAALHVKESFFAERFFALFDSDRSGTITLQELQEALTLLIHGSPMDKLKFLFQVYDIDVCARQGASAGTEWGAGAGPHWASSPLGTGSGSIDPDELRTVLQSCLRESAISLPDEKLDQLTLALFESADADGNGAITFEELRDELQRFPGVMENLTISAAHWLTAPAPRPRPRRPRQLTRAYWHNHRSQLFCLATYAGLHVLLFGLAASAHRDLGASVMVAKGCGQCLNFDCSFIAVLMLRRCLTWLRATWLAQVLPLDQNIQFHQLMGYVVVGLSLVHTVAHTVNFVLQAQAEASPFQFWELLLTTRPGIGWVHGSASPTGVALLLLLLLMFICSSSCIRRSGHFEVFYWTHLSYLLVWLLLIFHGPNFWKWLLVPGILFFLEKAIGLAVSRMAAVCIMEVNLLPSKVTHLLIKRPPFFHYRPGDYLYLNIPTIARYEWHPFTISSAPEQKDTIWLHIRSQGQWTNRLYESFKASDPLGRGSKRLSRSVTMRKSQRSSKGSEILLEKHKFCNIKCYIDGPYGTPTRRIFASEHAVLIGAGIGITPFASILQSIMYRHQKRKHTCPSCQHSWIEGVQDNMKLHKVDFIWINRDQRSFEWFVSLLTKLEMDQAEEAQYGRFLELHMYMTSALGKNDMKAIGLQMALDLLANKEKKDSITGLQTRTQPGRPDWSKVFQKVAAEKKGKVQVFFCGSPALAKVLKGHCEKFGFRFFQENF
NADPH oxidase 2 (Homo sapiens), sequence (P04839 whole entry, looked up): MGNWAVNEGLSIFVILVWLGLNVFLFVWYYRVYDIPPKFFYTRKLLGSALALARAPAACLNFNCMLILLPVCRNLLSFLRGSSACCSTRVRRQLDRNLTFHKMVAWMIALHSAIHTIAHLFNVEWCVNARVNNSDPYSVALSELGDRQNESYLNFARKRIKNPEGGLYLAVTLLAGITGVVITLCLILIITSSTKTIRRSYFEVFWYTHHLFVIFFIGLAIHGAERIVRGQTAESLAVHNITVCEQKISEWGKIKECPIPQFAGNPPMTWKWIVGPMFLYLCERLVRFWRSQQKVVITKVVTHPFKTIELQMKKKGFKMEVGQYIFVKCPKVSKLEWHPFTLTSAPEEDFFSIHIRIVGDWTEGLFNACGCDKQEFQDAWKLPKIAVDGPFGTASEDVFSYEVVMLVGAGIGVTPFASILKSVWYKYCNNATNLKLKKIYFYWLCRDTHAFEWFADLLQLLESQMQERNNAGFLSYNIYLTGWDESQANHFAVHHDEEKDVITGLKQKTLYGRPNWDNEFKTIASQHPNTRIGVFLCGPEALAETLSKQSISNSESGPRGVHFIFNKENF
NADPH oxidase 4 (Homo sapiens), sequence (Q9NPH5 whole entry, looked up): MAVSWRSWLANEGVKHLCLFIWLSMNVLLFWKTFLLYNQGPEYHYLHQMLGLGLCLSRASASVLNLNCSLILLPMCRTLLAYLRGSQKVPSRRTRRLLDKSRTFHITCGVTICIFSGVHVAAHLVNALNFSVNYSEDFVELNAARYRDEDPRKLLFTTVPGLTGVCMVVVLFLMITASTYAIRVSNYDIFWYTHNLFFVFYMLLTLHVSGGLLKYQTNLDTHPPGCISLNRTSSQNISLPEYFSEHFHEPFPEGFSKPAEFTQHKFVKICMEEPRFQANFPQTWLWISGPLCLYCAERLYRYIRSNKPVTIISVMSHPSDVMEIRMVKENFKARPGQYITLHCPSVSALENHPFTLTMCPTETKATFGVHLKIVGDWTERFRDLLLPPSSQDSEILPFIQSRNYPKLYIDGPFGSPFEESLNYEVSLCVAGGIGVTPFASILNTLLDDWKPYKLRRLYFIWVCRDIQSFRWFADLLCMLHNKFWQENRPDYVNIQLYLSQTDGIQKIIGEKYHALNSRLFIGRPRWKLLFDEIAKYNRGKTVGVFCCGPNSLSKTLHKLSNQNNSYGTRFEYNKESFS

| Compound | z-score [1] | composite z-score [2] | z-score [3] | z-score [4] | z-score [5] | z-score [6] | z-score [7] | z-score [8] | z-score [9] | z-score [10] | z-score [11] | z-score [12] | z-score [13] | z-score [14] | z-score [15] | z-score [16] | z-score [17] | z-score [18] | z-score [19] | z-score [20] |
| --- | --- | --- | --- | --- | --- | --- | --- | --- | --- | --- | --- | --- | --- | --- | --- | --- | --- | --- | --- | --- |
| COC(=O)C1=CC(CCCO)=CC(c2ccc(CN3CCCC3)cc2)N(Cc2sc3ccccc3c2Cl)C=C1C(=O)OC (stereo not given) | 1.68 (inactive) | 1.17 | 3.27 (inactive) | -0.28 (inactive) | -0.235 (inactive) | -1.02 (inactive) | 1.6 | 0.613 (inactive) | 0.311 (inactive) | 0.116 | 1.38 | 0.0739 | 1.72 | 0.217 | 0.662 | 4.71 | 0.531 (inactive) | 0.393 | 2.3 | -0.142 (inactive) |
| CN(C)CCCC[C@@H]1NC(=O)[C@@H]2C[C@H](C(=O)NCc3ccc(F)cc3)[C@H](c3ccc(O)cc3)N2C1=O | -0.876 (inactive) | -0.0501 | 1.98 (inactive) | 0.947 (inactive) | -1.62 (inactive) | 0.35 (inactive) | 0.359 | 0.391 (inactive) | -0.25 (inactive) | 0.714 | -0.467 | -0.904 | 0.263 | 0.135 | -0.0865 | 0.393 | -0.0839 (inactive) | -0.963 | -0.187 | -0.454 (inactive) |
| C=CCC(OC(C)=O)[C@@H]1[C@@H](N(Cc2ccc(-c3ccccc3)cc2)C(=O)c2ccc(C)cc2)c2cc(OCCCO)ccc2N1C(=O)c1ccc2ccccc2c1 (stereo not given in full) | 2.09 (inactive) | 0.0367 | 0.0032 (inactive) | -0.792 (inactive) | -1.31 (inactive) | -1.33 (inactive) | 1.18 | -0.167 (inactive) | 0.972 (inactive) | 1.94 | 2.26 | 0.558 | 1.71 | 0.697 | -0.481 | 3.18 | -0.379 (inactive) | 0.0174 | 0.593 | 0.864 (inactive) |
| CCc1cccc(NC(=O)O[C@H]2[C@H](OC(=O)Nc3ccc4c(c3)OCO4)[C@H](OC(=O)Nc3ccc4c(c3)OCO4)[C@@H](OC)O[C@@H]2CO)c1 | -0.128 (inactive) | 0.349 | 18.2 (active) | 2.63 (inactive) | 1.73 (inactive) | 1.18 (inactive) | 0.921 | -3.43 (inactive) | -1.11 (inactive) | -1.65 | -1.45 | 1.16 | -1.35 | -2.42 | -2.17 | -1.56 | 0.248 (inactive) | -1.15 | -1.18 | -2.33 (inactive) |
| C=C(/C(=C/C[C@H](OC(=O)c1ccncc1)c1ccccc1OCCO)c1cc(C(=O)OC)ccc1OC)C(C)C | -0.458 (inactive) | 0.428 | 14.9 (active) | 2.53 (inactive) | 2.19 (inactive) | 1.02 (inactive) | 0.222 | 1.22 (inactive) | -0.614 (inactive) | -1.29 | 0.0292 | 0.322 | -0.275 | -1.85 | -0.122 | 0.589 | -0.617 (inactive) | -0.429 | 0.00378 | 1.47 (inactive) |
| CC(C)C[C@@H]1NC(=O)[C@@H]2C[C@H](C(=O)NCCCC[N+](C)(C)C)[C@H](c3ccc(O)cc3)N2C1=O | -0.04 (inactive) | -0.0145 | 1.32 (inactive) | 0.281 (inactive) | -0.0501 (inactive) | 0.449 (inactive) | 0.145 | -2.33 (inactive) | -1.4 (inactive) | -2.19 | 0.127 | -0.302 | -0.698 | -0.104 | -0.427 | -0.65 | -0.341 (inactive) | 0.496 | -0.548 | -1.18 (inactive) |
| CC(C)C[C@@H]1NC(=O)[C@H]2C[C@@H](C(=O)NCCCCCNC(=O)CS)[C@@H](c3ccc(O)cc3)N2C1=O | 0.213 (inactive) | -0.549 | 3.25 (inactive) | 0.945 (inactive) | 0.256 (inactive) | 0.277 (inactive) | -0.277 | 1 (inactive) | -0.828 (inactive) | 0.918 | -0.286 | 0.709 | -0.724 | -1.04 | -1.36 | -0.686 | -0.372 (inactive) | -0.113 | -0.611 | -0.858 (inactive) |
| O=C1O[C@H](c2ccccc2)[C@H](c2ccccc2)N2[C@H]1[C@@H](C(=O)N1CCN(c3ncccn3)CC1)[C@]1(C(=O)Nc3ccccc31)[C@H]2c1ccc(O)cc1 | 0.649 (inactive) | 0.0262 | 1.24 (inactive) | 1.01 (inactive) | -0.236 (inactive) | 1.01 (inactive) | 0.0782 | 0.898 (inactive) | -1.54 (inactive) | 1.65 | 0.947 | 1.36 | 0.406 | -1.28 | -4 | -1.26 | 1.04 (inactive) | -1.06 | 0.183 | 0.371 (inactive) |
| COC(=O)C1(CC(C)C)C=C2C(=C(C(C)C)C(=O)C2C)CN1 (stereo not given) | -1.85 (inactive) | 0.302 | 1.06 (inactive) | -0.385 (inactive) | 1.07 (inactive) | 0.274 (inactive) | -0.38 | 0.377 (inactive) | -1.05 (inactive) | -2.44 | -1.49 | -0.404 | -1.43 | 0.0112 | -1.31 | -1.31 | -1.46 (inactive) | 0.105 | -0.919 | -0.697 (inactive) |
